From PMC5913336, “True equilibrium measurement of transcription factor-DNA binding affinities using automated polarization microscopy” come the findings set out here.

One test has as its target T1, Kni (Drosophila melanogaster, UniProt P10734 2-102).
T1 sequence: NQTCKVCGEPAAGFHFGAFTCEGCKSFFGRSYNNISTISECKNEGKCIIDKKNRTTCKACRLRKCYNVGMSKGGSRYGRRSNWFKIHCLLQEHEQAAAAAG
The test is described as follows: FP; 33 mM phosphate pH 7.0, 90 mM NaCl, 0.01% Tween 20, 0.1 mM DTT, 0.5% agarose; room temperature. The note with it: tags: N-GST (pGEX-6P-1, kept); dsDNA, one strand shown.
For CAACACTAGAGCACT, the binding signal is 31.8 Kd / Kd of best base at the position. Same read-out and setting: to CAAAACTTGAGCACT belongs 25.5 Kd / Kd of best base at the position; to CAAAACTACAGCACT, 52.4 Kd / Kd of best base at the position. Regarding CAAAACTAGTGCACT, the binding signal was 4.66 Kd / Kd of best base at the position. On to CAAAACTAGATCACT, for which the binding signal was 1.39 Kd / Kd of best base at the position. CAAAACTAGAGCAGT: the binding signal was 2.97 Kd / Kd of best base at the position. Regarding CAAAACTAGAGCACA, the binding signal was 2.62 Kd / Kd of best base at the position.

As to CAAAACTCGAGCACT, the binding signal is 9.21 Kd / Kd of best base at the position. With CAAAACTAGGGCACT, the binding signal is 2.34 Kd / Kd of best base at the position.

Take CAAAACTAGAGCACC: the binding signal was 2.3 Kd / Kd of best base at the position.

Take CAAAACTAGAACACT: the binding signal is 3.87 Kd / Kd of best base at the position. As to CAAAACTAGACCACT, the binding signal is 3.9 Kd / Kd of best base at the position. Consider CAAAACAAGAGCACT, for which the binding signal is 7.6 Kd / Kd of best base at the position. Still for that read-out and setting: as for CACAACTAGAGCACT, the figure is 2.2 Kd / Kd of best base at the position.

Turning to CAAAACTGGAGCACT, the binding signal is 1.5 Kd / Kd of best base at the position. Turning to CAAAACTAGAGAACT, the binding signal was 69.3 Kd / Kd of best base at the position. On the same count and under the same terms, to CAATACTAGAGCACT belongs 6.63 Kd / Kd of best base at the position; to AAAAACTAGAGCACT, 1.14 Kd / Kd of best base at the position; to CAAAACTAGAGCAAT, 2.66 Kd / Kd of best base at the position. Still for that read-out and setting: as for CGAAACTAGAGCACT, the figure is 1.31 Kd / Kd of best base at the position; as for CAAGACTAGAGCACT, 9.44 Kd / Kd of best base at the position. In general, Kd refers to a measure of binding affinity in units of concentration. For CAAAACTAGAGCACT, the Kd was roughly 1.8 nM. With CAAAATTAGAGCACT, the binding signal is 1.05 Kd / Kd of best base at the position. Take CAAAACTAGAGTACT: the binding signal is 5.23 Kd / Kd of best base at the position. Turning to CAAAACTATAGCACT, the binding signal was 12.9 Kd / Kd of best base at the position.

For CAAAACTAAAGCACT, the binding signal is 8.43 Kd / Kd of best base at the position. Still for that read-out and setting: to CAAAACTAGAGCTCT belongs 7.77 Kd / Kd of best base at the position; to CAAAACTAGAGGACT, 36 Kd / Kd of best base at the position; to CAAAACTAGCGCACT, 9.49 Kd / Kd of best base at the position. As to TAAAACTAGAGCACT, the binding signal is 1.43 Kd / Kd of best base at the position. For the sequence CAAAAATAGAGCACT, the binding signal was 2.52 Kd / Kd of best base at the position. Consider CAAAGCTAGAGCACT, for which the binding signal was 16.3 Kd / Kd of best base at the position. On the same count and under the same terms, to CCAAACTAGAGCACT belongs 1.71 Kd / Kd of best base at the position. Regarding CAAAACGAGAGCACT, the binding signal is 3.56 Kd / Kd of best base at the position. Still for that read-out and setting: as for CAAAACTAGAGCACG, the figure is 2.74 Kd / Kd of best base at the position; as for CAAAACTAGAGCCCT, 12.1 Kd / Kd of best base at the position.

The target in the next test is T2, Pan (Drosophila melanogaster, UniProt P91943 258-356).
T2 sequence: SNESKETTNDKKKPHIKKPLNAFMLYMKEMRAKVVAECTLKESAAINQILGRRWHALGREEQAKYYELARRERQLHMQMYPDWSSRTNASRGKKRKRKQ
Described as above. The conditions noted are these: tags: N-GST (pGEX-6P-1, kept); dsDNA, one strand shown.
Take AGTGTTTGATAAA: the binding signal is 2.49 Kd / Kd of best base at the position. Regarding AGTCTGTGATAAA, the binding signal was 7.87 Kd / Kd of best base at the position.

With AGTCTTTGGTAAA, the binding signal was 1.21 Kd / Kd of best base at the position.
